From the antibiotic and cytotoxicity screens of Wong et al. (2023)
The whole screen tested about 39,000 compounds, of which about 3,300 (8.5%) were called active. What follows is part of a selection rich in actives, with near analogues and random picks from the rest.

Tested on: HepG2
Assay: cytotoxicity call (relative viability < 0.9)
Conditions: 10 µM

SMILES	cytotoxicity call
COc1ccc(-c2cnc3c(c2)C(=O)N([C@H](C)CO)C[C@H](C)[C@H](CN(C)S(=O)(=O)c2ccc(C#N)cc2)O3)cc1	inactive
Cc1noc(C)c1NC(=O)Nc1ccc2c(c1)C(=O)N([C@@H](C)CO)C[C@H](C)[C@@H](CN(C)Cc1ccc3c(c1)OCO3)OCCCC[C@H](C)O2	inactive
C[C@@H]1CCCCO[C@@H](CN(C)C(=O)c2ccccc2)[C@@H](C)CN([C@@H](C)CO)C(=O)c2cc(NS(=O)(=O)c3ccc(Cl)cc3)ccc2O1	inactive
C[C@@H]1CCCCO[C@H](CN(C)C(=O)Nc2cccc3ccccc23)[C@H](C)CN([C@@H](C)CO)C(=O)c2cc(NC(=O)c3ccccc3)ccc2O1	inactive
COc1ccc(S(=O)(=O)N(C)C[C@H]2Oc3c(cccc3N(C)C)C(=O)N([C@H](C)CO)C[C@@H]2C)cc1	inactive
CC(C)NC(=O)Nc1cccc2c1O[C@@H](CN(C)Cc1ccc3c(c1)OCO3)[C@@H](C)CN([C@@H](C)CO)C2=O	inactive
O=C(C[C@@H]1CC[C@@H]2[C@H](COC[C@H](O)CN2Cc2ccccc2F)O1)N[C@H]1CCN(Cc2ccccc2)C1	inactive
C[C@H](CO)N1C[C@H](C)[C@H](CN(C)Cc2ccc(Cl)c(Cl)c2)Oc2c(NC(=O)Nc3cccc4ccccc34)cccc2C1=O	inactive
C[C@H]1CN([C@@H](C)CO)C(=O)c2cccc(NC(=O)c3ccncc3)c2O[C@H]1CN(C)S(=O)(=O)c1cccs1	inactive
O=C(C[C@@H]1CC[C@H]2[C@@H](COC[C@H](O)CN2Cc2cc(F)ccc2F)O1)N[C@H]1CCN(Cc2ccccc2)C1	inactive
C[C@@H]1CN([C@@H](C)CO)C(=O)c2cccc(NS(=O)(=O)c3ccccc3)c2O[C@@H]1CN(C)S(=O)(=O)c1cccs1	inactive
C[C@@H]1CN([C@H](C)CO)S(=O)(=O)c2ccc(C#Cc3ccc(F)cc3)cc2O[C@H]1CN(C)C(=O)CN(C)C	active
C[C@@H]1CCCCO[C@@H](CN(C)C(=O)CCC(F)(F)F)[C@H](C)CN([C@@H](C)CO)C(=O)c2cc(NC(=O)Nc3ccccc3)ccc2O1	inactive
O=C1N[C@@H](Cc2c[nH]c3ccccc23)COC(=O)[C@H](Cc2ccc(F)cc2)CCC=CC[C@H]1CC(=O)N(CCO)Cc1ccccc1	inactive
CCCNC(=O)c1cc2c(c(-c3cccc(-c4ccc(F)cc4)c3)n1)[C@@H](CCO)N([S@](=O)C(C)(C)C)C2	inactive
C[C@H]1CCCCO[C@@H](CN(C)C(=O)Nc2cccc3ccccc23)[C@@H](C)CN([C@@H](C)CO)C(=O)c2cc(NC(=O)C3CCCCC3)ccc2O1	inactive
C[C@H](CO)N1C[C@H](C)[C@H](CN(C)Cc2ccc(Oc3ccccc3)cc2)Oc2ccc(NC(=O)Nc3ccc(F)cc3)cc2CC1=O	active
C[C@@H]1CN([C@@H](C)CO)C(=O)Cc2cc(NC(=O)Cc3cn(C)c4ccccc34)ccc2O[C@@H]1CN(C)Cc1ccc(-c2ccccc2)cc1	active
C[C@@H]1CN([C@H](C)CO)S(=O)(=O)c2ccc(C#Cc3ccncc3)cc2O[C@H]1CN(C)C(=O)C1CCCCC1	active
C[C@H]1CN([C@@H](C)CO)C(=O)c2cc(NC(=O)Nc3cccc4ccccc34)ccc2O[C@H]1CN(C)Cc1ccc(C(=O)O)cc1	inactive
COc1ccc(S(=O)(=O)N(C)C[C@@H]2OCCCC[C@@H](C)Oc3ccc(NS(=O)(=O)c4ccc(Cl)cc4)cc3C(=O)N([C@@H](C)CO)C[C@H]2C)cc1	active
C[C@@H]1CN([C@H](C)CO)C(=O)c2cccc(NC(=O)NC3CCCCC3)c2O[C@H]1CN(C)C(=O)Nc1ccc(C(F)(F)F)cc1	active
CO[C@H]1CN(C)C(=O)c2cc(NC(=O)Nc3ccccc3)ccc2OC[C@@H](C)N(C(=O)CN(C)C)C[C@@H]1C	inactive

SMILES	cytotoxicity call
C[C@H]1CN([C@@H](C)CO)C(=O)Cc2cc(NC(=O)Nc3cccc4ccccc34)ccc2O[C@@H]1CN(C)CC1CCCCC1	active
C[C@H]1CN(C(=O)CSc2nnc3c4ccccc4n(Cc4cccc(Cl)c4)c3n2)CCN1C(=O)c1ccccc1F	inactive
CC(C)NC(=O)Nc1ccc2c(c1)C(=O)N([C@@H](C)CO)C[C@@H](C)[C@@H](CN(C)Cc1ccc(C(F)(F)F)cc1)OCCCC[C@@H](C)O2	active
CO[C@H]1CN(C)C(=O)c2cc(NC(=O)NC3CCCCC3)ccc2OC[C@@H](C)N(CCc2ccccc2)C[C@@H]1C	inactive
c1csc(Cn2cccc2)c1	inactive
CCn1nnc2c(SCC(N)=O)ncnc21	inactive
Cc1noc(C)c1S(=O)(=O)N(C)C[C@@H]1OCCCC[C@@H](C)Oc2ccc(N(C)C)cc2C(=O)N([C@H](C)CO)C[C@H]1C	inactive
C[C@H](CO)N1C[C@H](C)[C@H](CN(C)CC2CC2)OCCCC[C@H](C)Oc2ccc(NC(=O)CCC(F)(F)F)cc2C1=O	inactive
Cc1noc(C)c1S(=O)(=O)N(C)C[C@H]1Oc2ccc(NS(C)(=O)=O)cc2CC(=O)N([C@@H](C)CO)C[C@@H]1C	inactive
NS(=O)(=O)c1cccc2c1c([N+](=O)[O-])cc1[nH]c(=O)c(=O)[nH]c12	inactive
C=CC(C1=CC(=O)C=CC1=O)c1ccccc1 (centres undefined)	active
Cc1ccc(S(=O)(=O)Nc2ccc3c(c2)C(=O)N([C@H](C)CO)C[C@@H](C)[C@H](CN(C)Cc2ccc(Cl)c(Cl)c2)OCCCC[C@@H](C)O3)cc1	active
C[C@@H]1CN([C@H](C)CO)S(=O)(=O)c2ccc(C#CCN(C)C)cc2O[C@@H]1CN(C)S(=O)(=O)c1cccc(F)c1	inactive
COCC(=O)Nc1ccc2c(c1)C(=O)N(C)[C@H]1CC[C@@H](CC(=O)N3CCc4ccccc4C3)O[C@@H]1CO2	inactive
CCS(=O)(=O)N1CCC(C(=O)N(C)C)CC1	inactive
C[C@H]1CCCCO[C@@H](CN(C)Cc2ccc(C(F)(F)F)cc2)[C@@H](C)CN([C@@H](C)CO)C(=O)c2cc(NS(=O)(=O)c3ccccc3)ccc2O1	inactive
CC1(C)C(=O)C=CC2(C)C1CC(=O)C1(C)C2CCC2(C)C(c3ccoc3)OC(=O)C3OC321 (centres undefined)	active
COc1ccccc1C(=O)Nc1ccc2c(c1)C(=O)N(C)[C@H]1CC[C@@H](CC(=O)NCCc3ccncc3)O[C@@H]1CO2	inactive
C[C@H](NC(=O)C[C@@H]1C[C@@H]2c3cc(NC(=O)Nc4ccc(C(F)(F)F)cc4)ccc3O[C@@H]2[C@H](CO)O1)c1ccccc1	inactive
COc1ccc(S(=O)(=O)N[C@@H]2CC[C@@H](CC(=O)N3CCC(Cc4ccccc4)CC3)O[C@H]2CO)cc1	inactive
CC(C)c1nc(CN(C)C(=O)N[C@@H](CCN2CCOCC2)C(=O)N[C@H](CC[C@H](Cc2ccccc2)NC(=O)OCc2cncs2)Cc2ccccc2)cs1	inactive
C[C@@H]1CCCCO[C@@H](CN(C)S(=O)(=O)c2cccs2)[C@H](C)CN([C@@H](C)CO)C(=O)c2cc(NC(=O)NC3CCCCC3)ccc2O1	inactive
CCCCCOc1ccc(-c2cc(-c3ccc(C(=O)N[C@H]4C[C@@H](O)[C@@H](O)NC(=O)[C@H]5[C@@H](O)[C@@H](C)CN5C(=O)[C@H]([C@@H](O)CC(N)=O)NC(=O)[C@H]([C@@H](O)[C@@H](O)c5ccc(O)c(OS(=O)(=O)O)c5)NC(=O)[C@H]5C[C@@H](O)CN5C(=O)[C@H]([C@@H](C)O)NC4=O)cc3)no2)cc1	inactive

SMILES	cytotoxicity call
C[C@H](O)C#Cc1ccc2c(c1)O[C@@H](CN(C)C)[C@H](C)CN([C@@H](C)CO)S2(=O)=O	inactive
O=C(C[C@@H]1C[C@H]2c3cc(NC(=O)C4CCOCC4)ccc3O[C@H]2[C@H](CO)O1)NCc1cc(F)ccc1F	inactive
COc1ccc(NC(=O)N(C)C[C@@H]2OCCCC[C@H](C)Oc3ccc(NS(=O)(=O)c4ccc(Cl)cc4)cc3C(=O)N([C@@H](C)CO)C[C@@H]2C)cc1	inactive
COc1ccc(CN(C)C[C@H]2Oc3c(NS(=O)(=O)c4c(C)noc4C)cccc3C(=O)N([C@H](C)CO)C[C@H]2C)cc1	inactive
COc1ccc(S(=O)(=O)N(C)C[C@@H]2OCCCC[C@H](C)Oc3ccc(NC(=O)Nc4ccc(C(F)(F)F)cc4)cc3C(=O)N([C@H](C)CO)C[C@@H]2C)cc1	inactive
COc1ccc(S(=O)(=O)Nc2ccc3c(c2)C(=O)N([C@H](C)CO)C[C@@H](C)[C@H](CN(C)C(=O)C2CCCCC2)OCCCC[C@@H](C)O3)cc1	inactive
COc1ccc(S(=O)(=O)Nc2cccc3c2O[C@@H](CN(C)C(=O)NC(C)C)[C@H](C)CN([C@@H](C)CO)C3=O)cc1	inactive
O=C(C[C@H]1CC[C@H]2[C@@H](COC[C@@H](O)CN2C(=O)Nc2cccc(Cl)c2)O1)NCc1ccccc1F	inactive
COC(=O)C[C@@H]1CC[C@@H]2[C@H](COC[C@H](O)CN2S(=O)(=O)c2ccccc2C)O1	inactive
C[C@H](CO)N1C[C@H](C)[C@H](CN(C)C(=O)Nc2cc(F)ccc2F)Oc2cc(/C=C/c3ccccc3)ccc2S1(=O)=O	inactive
C[C@H]1CCCCO[C@H](CN(C)C(=O)Nc2ccc3c(c2)OCO3)[C@@H](C)CN([C@@H](C)CO)C(=O)c2cc(NC(=O)Nc3ccc(C(F)(F)F)cc3)ccc2O1	inactive
CC(C)(C)S(=O)N1Cc2cc(C(=O)NCc3ccc4c(c3)OCO4)nc(-c3cccc(C#CCC4CCCC4)c3)c2[C@@H]1CCO (some centres undefined)	inactive
COCC(=O)N1C[C@@H](C)[C@H](OC)CN(C)C(=O)c2ccc(NC(=O)c3ccc(OC)cc3)cc2OC[C@@H]1C	inactive
C[C@H](CO)N1C[C@H](C)[C@H](CN(C)C(=O)Nc2cccc3ccccc23)Oc2ncc(-c3cc4ccccc4o3)cc2C1=O	inactive
C[C@@H]1CN([C@@H](C)CO)C(=O)c2cccc(NC(=O)c3cnccn3)c2O[C@@H]1CN(C)C(=O)Nc1ccccc1	inactive
C[C@H]1CN([C@@H](C)CO)C(=O)c2cccc(NC(=O)c3ccncc3)c2O[C@@H]1CN(C)S(=O)(=O)c1cn(C)cn1	inactive
Cc1noc(C)c1S(=O)(=O)Nc1ccc2c(c1)C(=O)N([C@@H](C)CO)C[C@@H](C)[C@@H](CN(C)Cc1ccc3c(c1)OCO3)O2	inactive
C[C@H](CO)N1C[C@H](C)[C@@H](CN(C)Cc2ccc(Cl)c(Cl)c2)OCCCC[C@H](C)Oc2ccc(NC(=O)CCC(F)(F)F)cc2C1=O	inactive
C[C@H]1CN([C@@H](C)CO)C(=O)c2cc(NC(=O)C3CC3)ccc2O[C@H]1CN(C)S(=O)(=O)c1cccs1	inactive
CC(=O)OC1CC(OC(C)=O)C2(C)C(CC(=O)C3(C)C2CCC2(C)C(c4ccoc4)OC(=O)C4OC423)C1(C)C (centres undefined)	inactive
Cc1ccc(S(=O)(=O)N(C)C[C@@H]2Oc3ccc(NC(=O)Nc4ccc(C(F)(F)F)cc4)cc3CC(=O)N([C@H](C)CO)C[C@@H]2C)cc1	active
O=C(C[C@H]1C=C[C@@H](NC(=O)Cc2ccccn2)[C@H](CO)O1)NCCCN1CCOCC1	inactive
N=C(N)NCCCCNC(=N)N	active
